Drawing on ChEMBL document CHEMBL3988442, “University of Dundee, Small-Polar-MMV Screening Library” (2021), this text covers Percent Effect for 51 compounds.

Experiment [1] has as its target T1, Aspartate--tRNA(Asp/Asn) ligase (Mycobacterium tuberculosis (strain ATCC 25618 / H37Rv)) (UniProt P9WFW3). Also: in the data most compounds retested in dose-response had high values.
T1 sequence (whole entry): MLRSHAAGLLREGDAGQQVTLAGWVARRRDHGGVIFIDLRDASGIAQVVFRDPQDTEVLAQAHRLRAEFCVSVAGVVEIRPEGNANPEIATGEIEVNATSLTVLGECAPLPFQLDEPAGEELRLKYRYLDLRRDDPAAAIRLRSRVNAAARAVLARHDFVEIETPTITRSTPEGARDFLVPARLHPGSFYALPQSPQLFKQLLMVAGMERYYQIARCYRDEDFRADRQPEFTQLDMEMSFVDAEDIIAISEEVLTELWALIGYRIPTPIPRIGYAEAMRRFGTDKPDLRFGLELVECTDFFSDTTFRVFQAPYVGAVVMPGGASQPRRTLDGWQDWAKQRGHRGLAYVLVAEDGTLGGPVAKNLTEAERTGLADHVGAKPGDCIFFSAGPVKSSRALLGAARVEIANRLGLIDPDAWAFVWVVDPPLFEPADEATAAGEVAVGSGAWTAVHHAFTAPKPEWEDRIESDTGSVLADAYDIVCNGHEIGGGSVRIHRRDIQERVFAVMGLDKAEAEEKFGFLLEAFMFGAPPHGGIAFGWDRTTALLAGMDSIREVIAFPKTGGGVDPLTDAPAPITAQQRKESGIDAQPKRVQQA
The experiment in a line: Assay for Asp RNA synthetase-1 from Mycobacterium tuberculosis. In kind it is functional. Also noted: scale not given: direction of the effect not stated beside the values. As to conditions: 30 µM.

For experiment [2], the target named is Shiga toxin 2 (Escherichia coli O157:H7) (UniProt P09385+P09386). The experiment in a line: E. coli 0.157:H7 Shiga Toxin SOP - stx2 screening assay. As to conditions: 30 µM. Also noted: scale not given: direction of the effect not stated beside the values. The format is functional.

As for `Cn1ccc2c(C(=O)N3CCC(C(N)=O)CC3)cccc21`, the Percent Effect is 0.465% in experiment [1] and -43.9% in experiment [2].

`Cc1ccoc1C(=O)N1CC[C@H]2O[C@@H](C)C[C@H]2C1`: the Percent Effect was -2.48% in experiment [1] and -17.1% in experiment [2].

In the case of `CC(O)CN1CCN(C(=O)c2cc3ccccc3c(=O)[nH]2)CC1` (configuration not stated), the Percent Effect in experiment [1] was 0.869%; in experiment [2], -10.8%.

`CCc1ccc(CN2CCC3(CC2)CC(N2CCN(C)CC2)CO3)cc1` (configuration not stated): the Percent Effect in experiment [1] stood at 2.64%; in experiment [2], 1.21%.

Consider `CC(=O)N1CCCN(C(=O)NCc2cc[nH]n2)CC1`, for which the Percent Effect in experiment [1] is -1.74%; in experiment [2], -9.44%.

As to `Cc1ccc(-c2ncc(C(=O)NCCS(N)(=O)=O)s2)c(C)c1`, the Percent Effect in experiment [1] came out at 1.7%; in experiment [2], 18.5%.

Take `Cc1nn2cccnc2c1C(=O)N1CCCC(n2ccnc2)C1` (configuration not stated): the Percent Effect in experiment [1] was 6.28%; in experiment [2], -29.8%.

`CC1=Nc2c(c(=O)[nH]n2C2CCOCC2)C(c2cccc(Br)c2)S1` (configuration not stated): the Percent Effect was determined as 0.0871% in experiment [1] and 15% in experiment [2].

Consider `Cc1cnn(CC2CCCN2CC(=O)Nc2cc(C)nn2C)c1` (configuration not stated), for which the Percent Effect is 0.972% in experiment [1] and -20.9% in experiment [2].

Turning to `Cc1ccc(CC(=O)N2CCc3nnc(N(C)C)cc3C2)cn1`, the figures for the Percent Effect in experiment [1] and in experiment [2] were 0.322% and -40.7%, respectively.

For the compound `O=C(NCCNc1ncccn1)N1CCN(Cc2cccnc2)CC1`, the results for the Percent Effect in experiment [1] and in experiment [2] were 6.28% and -6.42%, respectively.

Take `O=C(NCCCN1CCOCC1)c1cc(-c2ccc3c(c2)CCO3)n[nH]1`: the Percent Effect in experiment [1] is -2.27%; in experiment [2], -67.7%.

In the case of `Clc1ccc(CN2CCCC(Cn3cncn3)C2)c2ncccc12` (configuration not stated), the figures for the Percent Effect in experiment [1] and in experiment [2] were 2.62% and -50.6%, respectively.

In the case of `CN(C)C(=O)C1(CCCc2ccncc2)CCCN1` (configuration not stated), the Percent Effect in experiment [1] is -0.998%; in experiment [2], 11.3%.

Turning to `CC1CCCN(Cc2csc(-c3ncccn3)n2)CC1` (configuration not stated), the results for the Percent Effect in experiment [1] and in experiment [2] were -2.94% and -26.7%, respectively.

For the compound `COCC(=O)N1CCO[C@H]2[C@H](OC)CC[C@@H]21`, the Percent Effect in experiment [1] is 9.03%; in experiment [2], 2.73%.

With `COc1cc(C)nc(N2CCN(C(=O)CCn3cc(C)cn3)CC2)n1`, the Percent Effect is -3.63% in experiment [1] and 12% in experiment [2].

As for `CCN1CC2(CCNCC2)COc2ccccc2S1(=O)=O`, the Percent Effect in experiment [1] was -1.28%; in experiment [2] it was -27.7%.

As to `CC(=O)N1CCC(c2cc(C(F)(F)F)n3ccnc3n2)CC1`, the Percent Effect in experiment [1] is 6.9%; in experiment [2], -9.96%.

Take `CCOC(=O)CCC(=O)NC(C)c1ccc(NC(=O)CC)cc1` (configuration not stated): the Percent Effect in experiment [1] is -8.03%; in experiment [2], -0.224%.

`CN(Cc1noc(C2CC2)n1)C1CCN(Cc2nnc(C3CC3)o2)C1` (configuration not stated): the Percent Effect in experiment [1] was 4.05%; in experiment [2], -15.5%.

With `Cc1nc(C)n(CC2CN(CCCOc3ccccc3C)CCO2)n1` (configuration not stated), the results for the Percent Effect in experiment [1] and in experiment [2] were 1.31% and 4.82%, respectively.

In the case of `Cc1cc(C)nc(Nc2cc(C3CCCN(C)C3)nc(C)n2)n1` (configuration not stated), the Percent Effect in experiment [1] was 0.64%; in experiment [2], -0.428%.

On to `CC1CN(C)c2ccccc2CN1C(=O)CSc1ccncc1` (configuration not stated), for which the Percent Effect was 6.09% in experiment [1] and -6.66% in experiment [2].

As to `CCn1cc(Br)c(C(=O)NCc2cccnc2)n1`, the Percent Effect in experiment [1] was 7.19%; in experiment [2], -69.5%.

On to `COc1ccc(CC(=O)N2C[C@@H]3COC[C@]3(CN(C)C)C2)cc1`, for which the Percent Effect in experiment [1] was -5.29%; in experiment [2] it was -4.41%.

Regarding `O=C(c1ccncc1)N1CCC(c2nc(O)cc(-c3cccnc3)n2)C1` (configuration not stated), the results for the Percent Effect in experiment [1] and in experiment [2] were -1.81% and 4.42%, respectively.

Take `O=c1nc(CNc2ccccc2)[nH]n1Cc1ccccc1`: the Percent Effect in experiment [1] came to 3.89%; in experiment [2], 2.45%.

Consider `CCOC(=O)N1CCN(C(=O)c2ccc3ccn(C)c3c2)CC1`, for which the values for the Percent Effect in experiment [1] and in experiment [2] were -0.585% and 1.39%, respectively.

Turning to `CC(C)Oc1ccc(CNC(=O)CC(F)(F)F)cc1F`, the values for the Percent Effect in experiment [1] and in experiment [2] were -4.64% and 33.4%, respectively.

Take `Fc1cc(CNCc2ccc3c(c2)CCO3)ccc1N1CCOCC1`: the Percent Effect in experiment [1] is -1.01%; in experiment [2], -16.1%.

Take `C=Cn1ncc(CN2C[C@@H]3CCCN3C[C@H]2CCSC)c1C`: the Percent Effect in experiment [1] was 1.89%; in experiment [2] it was -18.3%.

For the compound `COc1cccc(COCC(=O)N2CCCC(n3ccnc3)C2)c1` (configuration not stated), the figures for the Percent Effect in experiment [1] and in experiment [2] were -3.41% and 23.8%, respectively.

Regarding `CC(=O)N1CCCN(C(=O)NCCc2ccc(Cl)s2)CC1`, the Percent Effect in experiment [1] is -3.04%; in experiment [2], -19.8%.

Take `CCc1ccccc1NC(=O)N1CCn2cnc(COC)c2C1`: the Percent Effect in experiment [1] is -3.09%; in experiment [2], 6.27%.

Consider `CCn1ccnc1CN1CCN(CC(O)Cn2cccn2)CC1` (configuration not stated), for which the Percent Effect in experiment [1] is -1.83%; in experiment [2], -31.5%.

For the compound `CC1CCN(S(=O)(=O)NCCCn2cncn2)CC1`, the Percent Effect in experiment [1] was -2.66%; in experiment [2] it was -6.63%.

For the compound `COCC(=O)N1CC[C@@H]2O[C@H](COCc3ccncc3)CC[C@@H]21`, the Percent Effect in experiment [1] is 4.14%; in experiment [2], -2.38%.

With `c1cnnc(N2CCCC(NCc3cn4ccccc4n3)C2)c1` (configuration not stated), the Percent Effect in experiment [1] is 2.13%; in experiment [2], -114%.

As to `COc1cccc(COCC(=O)N2CCCC(n3ccnc3C)C2)c1` (configuration not stated), the Percent Effect in experiment [1] is -4.19%; in experiment [2], -2.47%.

Regarding `Oc1ccc(N2CCN(Cc3cc4c(cc3Br)OCCO4)CC2)cc1`, the Percent Effect in experiment [1] turned out to be 4.07%; in experiment [2] it was 6.03%.

In the case of `O=C1[C@H]2CC[C@H](CN(S(=O)(=O)c3ccccc3)C2)N1Cc1cscn1`, the Percent Effect is 1.23% in experiment [1] and -25.8% in experiment [2].

As to `O=C(CN1CCCC1Cn1cccn1)NC1CCOCC1` (configuration not stated), the results for the Percent Effect in experiment [1] and in experiment [2] were -1.71% and 13.3%, respectively.

Turning to `Cc1ccc(C(=O)N2CCN(CC(O)c3ccc(F)cc3)CC2)s1` (configuration not stated), the Percent Effect in experiment [1] amounted to 0.567%; in experiment [2], 32.2%.

On to `Cc1cnn(CC2CCCN2C(=O)c2cccc(-n3cnnn3)c2)c1` (configuration not stated), for which the Percent Effect was -7.68% in experiment [1] and 9.64% in experiment [2].

Consider `CCc1ncc2c(n1)CN(C(=O)COC)C2`, for which the Percent Effect was 2.9% in experiment [1] and -5.79% in experiment [2].

Turning to `CCNC(=O)C1CCN(Cc2csc(-c3ccc(C)o3)n2)CC1`, the Percent Effect is 6.68% in experiment [1] and -30.3% in experiment [2].

Regarding `CCS(=O)(=O)CCN1CCC(N(C)Cc2noc(C(C)C)n2)C1` (configuration not stated), the Percent Effect in experiment [1] was 0%; in experiment [2], -10.7%.

With `CCc1nc(CC(=O)N2CCn3c(nnc3C(F)(F)F)C2)cs1`, the Percent Effect in experiment [1] turned out to be 1.3%; in experiment [2], 17.9%.

With `CCOc1cccc(C(=O)N2CCN(c3nccc(OC)n3)CC2)c1`, the Percent Effect was 7.36% in experiment [1] and 22.4% in experiment [2].

For the compound `COCCNC(=O)[C@H]1CN(c2nnc(C)s2)C[C@H]2OCC[C@@H]12`, the figures for the Percent Effect in experiment [1] and in experiment [2] were -1.22% and -23.9%, respectively.
